Counter-ions that a name gives are not always drawn. ± gives the standard deviation of the averaged measurements.
Experiments:
Test in all cases: growth (OD600 after 10 h); higher = more growth (less inhibition)
[1] = system: E. coli TESEC Alr+ wild-type control; settings: compound 0.1 mM; raw OD600 reference: median of DMSO wells 0.241, cell-free background 0.041
Procedure: (§1)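 TESEC Mtb Alr E. coli, or the Alr+ wild-type control, in 384-well plates with Prestwick library compounds at 0.1 mM and 1% DMSO, across arabinose induction levels of 1E3 to 1E7 nM. Growth is read as OD600 after 10 h at 37 °C in triplicate biological replicates.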

E. coli TESEC Mtb Alr [2] = settings: compound 0.1 mM
Procedure: as §1

E. coli TESEC Mtb Asd = settings: compound 0.1 mM
Procedure: (§2)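 TESEC E. coli strains in which the native enzyme is deleted and replaced by arabinose-inducible Mtb Asd, DapB, CysH or TrpD, each grown in its selective medium. Strains were screened against the Prestwick library at 0.1 mM and 1% DMSO in 384-well format at low and high arabinose induction. Growth is read as OD600 after 10 h in triplicate.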

E. coli TESEC Mtb DapB = settings: compound 0.1 mM
Procedure: as §2

[3] = system: E. coli TESEC Alr+ wild-type control; settings: compound 0.1 mM; raw OD600 reference: median of DMSO wells 0.49, cell-free background 0.052
Procedure: (§3)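 TESEC Mtb Alr E. coli (ΔaraC ΔtolC ΔentC Δalr ΔdadX, arabinose-inducible Mtb Alr) or the Alr+ wild-type control strain, grown in defined M9-fructose medium without D-alanine in 96-well plates with Prestwick library compounds at 0.1 mM and 1% DMSO. Low Alr induction is 0.1 µM arabinose and high induction is 10 mM arabinose.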

E. coli TESEC Mtb Alr [4] = settings: compound 0.1 mM; remark: listed apart in the source
Procedure: as §3

[5] = arabinose 1000 nM, raw OD600 reference: median of DMSO wells 0.294, cell-free background 0.041
[6] = arabinose 10000 nM, raw OD600 reference: median of DMSO wells 0.264, cell-free background 0.041
[7] = arabinose 100000 nM, raw OD600 reference: median of DMSO wells 0.201, cell-free background 0.041
[8] = arabinose 1000000 nM, raw OD600 reference: median of DMSO wells 0.193, cell-free background 0.041
[9] = arabinose 10000000 nM, raw OD600 reference: median of DMSO wells 0.146, cell-free background 0.041
[10] = arabinose induction (level): High, raw OD600 reference: median of DMSO wells 0.331, cell-free background 0.041
[11] = arabinose induction (level): Low, raw OD600 reference: median of DMSO wells 0.417, cell-free background 0.041
[12] = arabinose induction (level): High, raw OD600 reference: median of DMSO wells […], cell-free background 0.041
[13] = arabinose induction (level): Low, raw OD600 reference: median of DMSO wells 0.227, cell-free background 0.041
[14] = arabinose 100 nM, raw OD600 reference: median of DMSO wells 0.413, cell-free background 0.052
[15] = arabinose 10000000 nM, raw OD600 reference: median of DMSO wells […], cell-free background 0.052

SMILES | growth [1] | growth (E. coli TESEC Mtb Alr [2]; [5]) | growth (E. coli TESEC Mtb Alr [2]; [6]) | growth (E. coli TESEC Mtb Alr [2]; [7]) | growth (E. coli TESEC Mtb Alr [2]; [8]) | growth (E. coli TESEC Mtb Alr [2]; [9]) | growth (E. coli TESEC Mtb Asd; [10]) | growth (E. coli TESEC Mtb Asd; [11]) | growth (E. coli TESEC Mtb DapB; [12]) | growth (E. coli TESEC Mtb DapB; [13]) | growth [3] | growth (E. coli TESEC Mtb Alr [4]; [14]) | growth (E. coli TESEC Mtb Alr [4]; [15])
CNCCCC1c2ccccc2C=Cc2ccccc21 [Protriptyline hydrochloride] | 0.177 ± 0.013 | 0.219 ± 0.0041 | 0.256 ± 0.018 | 0.157 ± 0.0029 | 0.12 ± 0.0051 | 0.137 ± 0.0036 | 0.153 ± 0.0035 | 0.263 ± 0.058 | 0.164 ± 0.039 | 0.21 ± 0.011 | 0.558 ± 0.023 | 0.402 ± 0.013 | 0.313 ± 0.018
Cc1cccc(C)c1NC(=O)C1CCCCN1C (stereo not drawn) [Mepivacaine hydrochloride] | 0.233 ± 0.012 | 0.2802 ± 0.0024 | 0.273 ± 0.0048 | 0.199 ± 0.026 | 0.225 ± 0.013 | 0.136 ± 0.0053 | 0.366 ± 0.042 | 0.367 ± 0.045 | 0.203 ± 0.013 | 0.216 ± 0.024 | 0.46 ± 0.038 | 0.41 ± 0.011 | 0.365 ± 0.0059
CN1CCN(C2=Nc3ccccc3Oc3ccc(Cl)cc32)CC1 [Loxapine succinate] | 0.166 ± 0.0027 | 0.182 ± 0.0068 | 0.194 ± 0.0033 | 0.189 ± 0.0039 | 0.12 ± 0.0061 | 0.158 ± 0.0041 | 0.201 ± 0.029 | 0.214 ± 0.021 | 0.19 ± 0.0079 | 0.248 ± 0.079 | 0.399 ± 0.0093 | 0.381 ± 0.017 | 0.224 ± 0.014
CC(O)(P(=O)(O)O)P(=O)(O)O [Etidronic acid, disodium salt] | 0.261 ± 0.021 | 0.331 ± 0.0087 | 0.275 ± 0.0062 | 0.20943 ± 0.00012 | 0.184 ± 0.0041 | 0.159 ± 0.003 | 0.474 ± 0.015 | 0.426 ± 0.068 | 0.216 ± 0.003 | 0.26 ± 0.015 | 0.578 ± 0.046 | 0.415 ± 0.021 | 0.261 ± 0.056
CCCCC(=O)N(Cc1ccc(-c2ccccc2-c2nnn[nH]2)cc1)[C@H](C(=O)O)C(C)C [Valsartan] | 0.249 ± 0.013 | 0.307 ± 0.0036 | 0.27 ± 0.0035 | 0.213 ± 0.02 | 0.193 ± 0.014 | 0.151 ± 0.0071 | 0.291 ± 0.042 | 0.396 ± 0.047 | 0.211 ± 0.011 | 0.257 ± 0.03 | 0.557 ± 0.049 | 0.422 ± 0.016 | 0.339 ± 0.012
NC(=O)c1ccc[n+]([C@@H]2O[C@H](COP(=O)([O-])OP(=O)(O)OC[C@H]3O[C@@H](n4cnc5c(N)ncnc54)[C@H](O)[C@@H]3O)[C@@H](O)[C@H]2O)c1 [Nadide] | 0.282 ± 0.006 | 0.363 ± 0.018 | 0.339 ± 0.0072 | 0.238 ± 0.031 | 0.245 ± 0.0026 | 0.175 ± 0.0086 | 0.428 ± 0.012 | 0.441 ± 0.0097 | 0.21 ± 0.0067 | 0.216 ± 0.02 | 0.564 ± 0.14 | 0.415 ± 0.025 | 0.416 ± 0.0063
CC(C)c1nc(CN(C)C(=O)N[C@H](C(=O)N[C@@H](Cc2ccccc2)C[C@H](O)[C@H](Cc2ccccc2)NC(=O)OCc2cncs2)C(C)C)cs1 [Ritonavir] | 0.166 ± 0.0093 | 0.216 ± 0.015 | 0.221 ± 0.025 | 0.217 ± 0.012 | 0.114 ± 0.0092 | 0.159 ± 0.0028 | 0.245 ± 0.0089 | 0.15 ± 0.008 | 0.192 ± 0.013 | 0.25 ± 0.0048 | 0.362 ± 0.01 |  | 
CC(=O)OC[C@H]1O[C@@H]([S-])[C@H](OC(C)=O)[C@@H](OC(C)=O)[C@@H]1OC(C)=O.CCP(CC)CC.[Au+] [Auranofin] | 0.0481 ± 0.0033 | 0.04847 ± 0.00021 | 0.0451 ± 0.00026 | 0.0634 ± 0.012 | 0.0436 ± 0.00056 | 0.0467 ± 0.00053 | 0.0525 ± 0.0026 | 0.0514 ± 0.0016 | 0.0674 ± 0.019 | 0.111 ± 0.019 | 0.059 ± 0.00026 | 0.0775 ± 0.008 | 0.056 ± 0.00069
C[C@@H](c1ncncc1F)[C@](O)(Cn1cncn1)c1ccc(F)cc1F [Voriconazole] | 0.214 ± 0.013 | 0.267 ± 0.0077 | 0.252 ± 0.003 | 0.196 ± 0.038 | 0.154 ± 0.0053 | 0.147 ± 0.008 | 0.315 ± 0.062 | 0.285 ± 0.035 | 0.169 ± 0.015 | 0.201 ± 0.013 | 0.557 ± 0.1 | 0.412 ± 0.011 | 0.318 ± 0.012
CCOC(=O)[C@H](CCc1ccccc1)N[C@@H](C)C(=O)N1[C@H](C(=O)O)C[C@@H]2CCC[C@@H]21 [Ramipril] | 0.22 ± 0.014 | 0.292 ± 0.004 | 0.288 ± 0.01 | 0.19 ± 0.011 | 0.217 ± 0.004 | 0.14 ± 0.0088 | 0.253 ± 0.065 | 0.365 ± 0.092 | 0.188 ± 0.013 | 0.229 ± 0.0092 | 0.586 ± 0.011 | 0.42 ± 0.0058 | 0.295 ± 0.022
CCn1cc(C(=O)O)c(=O)c2ccc(C)nc21 [Nalidixic acid sodium salt] | 0.04987 ± 0.00029 | 0.0467 ± 0.0009 | 0.0394 ± 0.00056 | 0.0502 ± 0.0012 | 0.0413 ± 0.0013 | 0.05153 ± 0.00015 | 0.09847 ± 0.00049 | 0.0829 ± 0.0083 | 0.0992 ± 0.0072 | 0.0689 ± 0.0001 | 0.0678 ± 0.0015 | 0.0753 ± 0.014 | 0.0595 ± 0.0029
COc1ccc(C(=O)NCc2cccnc2)cc1C(=O)NCc1cccnc1 [Picotamide monohydrate] | 0.234 ± 0.013 | 0.264 ± 0.034 | 0.258 ± 0.0067 | 0.189 ± 0.02 | 0.161 ± 0.0041 | 0.132 ± 0.0031 | 0.256 ± 0.042 | 0.41 ± 0.037 | 0.189 ± 0.0065 | 0.228 ± 0.034 | 0.453 ± 0.033 | 0.4272 ± 0.0023 | 0.321 ± 0.024
CC(C)NC(=N)NC(=N)Nc1ccc(Cl)cc1 [Proguanil hydrochloride] | 0.216 ± 0.0044 | 0.261 ± 0.006 | 0.275 ± 0.0087 | 0.176 ± 0.013 | 0.143 ± 0.0015 | 0.142 ± 0.0028 | 0.216 ± 0.048 | 0.31 ± 0.068 | 0.207 ± 0.03 | 0.244 ± 0.016 | 0.475 ± 0.012 | 0.422 ± 0.009 | 0.345 ± 0.019
CCCCOC(=O)c1ccc(O)cc1 [Butylparaben] | 0.137 ± 0.0043 | 0.148 ± 0.0023 | 0.213 ± 0.0083 | 0.157 ± 0.0026 | 0.131 ± 0.0015 | 0.15 ± 0.0048 | 0.174 ± 0.0066 | 0.193 ± 0.017 | 0.175 ± 0.011 | 0.2066 ± 0.00083 | 0.399 ± 0.014 | 0.376 ± 0.029 | 0.304 ± 0.019
CCN1CCCC1CNC(=O)c1cc(S(=O)(=O)CC)c(N)cc1OC (stereo not drawn) [Amisulpride] | 0.235 ± 0.0063 | 0.3 ± 0.011 | 0.253 ± 0.005 | 0.251 ± 0.025 | 0.169 ± 0.003 | 0.16 ± 0.0017 | 0.332 ± 0.093 | 0.377 ± 0.067 | 0.224 ± 0.02 | 0.239 ± 0.031 | 0.578 ± 0.046 | 0.408 ± 0.011 | 0.3237 ± 0.0029
